Laboratory results from PubChem BioAssay AID489043 (National Center for Advancing Translational Sciences (NCATS), 2010).
Inconclusive results are not listed. Unmarked numbers belong to inactive results. Activity calls are given as the source filed them. Calls follow the shape of the dose curve; as a rule, active = well fitted activation curve with a large enough effect; inconclusive = small, poorly fitted or top-dose-only effect; inactive = flat fitted curve, though single readings scatter.

Each compound was assayed against Relaxin receptor 2 (Homo sapiens) (UniProt Q8WXD0) (assay: qHTS Assay for Agonists of the Relaxin Receptor RXFP1: RXFP2 Hit Validation). Details: HEK293 RXFP2 cAMP TR-FRET, 30 min; series mostly up to 115 µM; activation: at the top concentration.
Outline: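 TR-FRET cAMP read-out in lysed HEK293 RXFP2 cells, normalized to buffer (basal) and 29 nM porcine relaxin (100%). Compounds 30 min, 37C, with Ro 20174 present. EC50 via standard Hill equation.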
Also: nearly all actives have a fitted effect of over 65% in size.
Potency is read from the fitted curve at half-maximal effect.

Sequence of Relaxin receptor 2 (Homo sapiens) (Q8WXD0 whole entry, looked up): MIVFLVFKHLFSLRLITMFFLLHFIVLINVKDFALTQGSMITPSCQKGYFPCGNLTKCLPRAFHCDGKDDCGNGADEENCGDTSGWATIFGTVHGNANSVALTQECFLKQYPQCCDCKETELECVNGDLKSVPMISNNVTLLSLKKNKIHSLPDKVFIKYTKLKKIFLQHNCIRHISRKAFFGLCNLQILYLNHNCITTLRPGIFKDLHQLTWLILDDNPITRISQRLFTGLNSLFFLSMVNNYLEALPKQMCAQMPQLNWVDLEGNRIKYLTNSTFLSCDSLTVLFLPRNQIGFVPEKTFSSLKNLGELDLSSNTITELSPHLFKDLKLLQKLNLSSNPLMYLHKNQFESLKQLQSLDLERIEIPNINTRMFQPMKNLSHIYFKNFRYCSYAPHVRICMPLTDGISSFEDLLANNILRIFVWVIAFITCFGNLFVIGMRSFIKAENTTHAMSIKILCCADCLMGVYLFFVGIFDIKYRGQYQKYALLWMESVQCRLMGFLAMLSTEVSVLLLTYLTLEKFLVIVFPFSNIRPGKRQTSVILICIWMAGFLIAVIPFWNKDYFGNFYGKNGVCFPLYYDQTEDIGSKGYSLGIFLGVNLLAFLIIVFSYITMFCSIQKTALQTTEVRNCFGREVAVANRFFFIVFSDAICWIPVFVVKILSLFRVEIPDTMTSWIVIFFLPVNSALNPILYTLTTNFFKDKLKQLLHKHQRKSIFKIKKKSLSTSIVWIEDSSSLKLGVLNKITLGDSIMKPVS

Structure (SMILES) | Potency | activation [%]
CCOP1(=O)OCC2OC(n3cnc4c(N)ncnc43)C(O)C2O1 (stereo unspecified) | 7.76 µM (active) | 
CCN(c1ccccc1)S(=O)(=O)c1ccc(OC)c(NC(=O)C2CC(=O)N(Cc3ccccc3)C2)c1 (stereo unspecified) |  | -2.75
Nc1c(Cl)cc(-c2[nH]c3cc(C(=O)NCCO)ccc3c(=O)c2O)cc1Cl | 34.6 µM (active) | 
CC[n+]1ccc(/C=C/c2ccc(N(C)C)cc2)c2ccccc21 |  | -21.1
Cc1ccc(-c2ccc3nnc(SCC(=O)NCC4CCCO4)n3n2)cc1 (stereo unspecified) |  | -9.14
COc1ccccc1CNS(=O)(=O)c1cc(CN2C(=O)c3cccnc3C2=O)ccc1OC | 30.9 µM (active) | 
Cc1ccc2[nH]c3c(=S)nc[nH]c3c2c1 | 6.9 µM (active) | 
CCOC(=O)C1CCN(C(=O)c2cc3c(=O)n4ccccc4nc3s2)CC1 | 48.9 µM (active) | 
Cc1ccc(-n2nnc3c(=O)n(CC(=O)NCC4CCCO4)cnc32)cc1 (stereo unspecified) | 30.9 µM (active) | 
C=CCNC(=O)NC(=O)COC(=O)c1nc2nccc(C)n2n1 | 34.6 µM (active) | 
COC(=O)c1sc(N2C(=O)C(O)=C(C(=O)c3ccc(C)o3)C2c2ccc(F)cc2)nc1C (stereo unspecified) | 2.75 µM (active) | 
COC(=O)c1cc(CN2C(=O)c3ccccc3C2=O)c(O)c([N+](=O)[O-])c1 | 38.9 µM (active) | 
COc1ccc(Cl)cc1-c1n[nH]c(=S)o1 | 4.88 µM (active) | 
C=CCNc1ncnc2c1ncn2C1OC(CO)C(O)C1O (stereo unspecified) |  | -17.7
COc1ccc(C(=O)Nc2ccc(S(=O)(=O)Nc3onc(C)c3C)cc2)c(OC)c1 | 9.43 µM (active) | 
COc1ccc(Nc2ncc(C#N)c(N)n2)c(OC)c1 |  | 2.09
